# Data: PubChem BioAssay
# Active and inactive are the calls of the source.
# Experiment: E. coli DRC41 culture turbidity changes, primary screen, E. coli filamentation inducer project, strain DRC41, OD650, 48 h (AID 1152);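 further: E. coli MC1000 strain DRC41 lacking acrAB efflux pump and sulA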
# Conditions: E. coli DRC41 (acrAB sulA), higher = more signal, called active from +8 up or from −8 down
row,Structure (SMILES),z-score
1,COC(=O)c1c(CC[C@@H](CO)NC(=O)Nc2ncn[nH]2)oc(C(=O)Cc2ccccc2)c1C(=O)OC,-0.862 (inactive)
2,COC(=O)[C@@]1(Cc2ccc(F)cc2)[C@H]2c3cc(C(=O)N4CCCC4)n(CCc4ccc(OC)c(Br)c4)c3C[C@H]2CN1C(=O)c1ccccc1,-0.71 (inactive)
3,[N-]=[N+]=NCc1ccccc1[C@@H]1OC(c2ccc(OCCCO)cc2)=N[C@]1(Cc1ccccc1N=[N+]=[N-])C(N)=O,-0.386 (inactive)
4,C#C[C@H](O[Si](C#CCCCCCC)(C(C)C)C(C)C)c1ccccc1,0.79 (inactive)
5,CC(=O)NCCCC[C@@H]1NC(=O)[C@@H]2C[C@H](C(=O)NCc3ccc(F)cc3)[C@H](c3ccc(O)cc3)N2C1=O,0.921 (inactive)
6,CC(C)C[C@@H]1NC(=O)[C@@H]2C[C@H](C(=O)NCCCCN(C)C)[C@H](c3ccc(O)cc3)N2C1=O,-0.0654 (inactive)
7,COCCOC(=O)N1C(=O)[C@@]2(c3cc(C#Cc4ccc(OC)cc4)ccc31)[C@H](c1ccc(O)cc1)N1[C@H](c3ccccc3)[C@H](c3ccccc3)OC(=O)[C@H]1[C@@H]2C(=O)N1CCN(c2ncccn2)CC1,0.714 (inactive)
8,CCOC(=O)C1=CC[C@@H](c2cccc(Cl)c2)N(S(=O)(=O)c2ccc(C)cc2)[C@H]1c1ccc(C#N)cc1,-1.41 (inactive)

# Experiment: small-molecule binders of probe aLefty1, primary screen, biochemical, small-molecule microarray, 635/667 nm fluorescence (AID 1153);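 further: score merges spot fluorescence with signal-to-noise ratio from the scanned slide images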
# Conditions: higher = more signal
row,Structure (SMILES),composite z-score
1,COC(=O)c1c2oc(c1C(=O)OC)C(=O)N[C@H](Cc1ccccc1)Cn1nncc1C1(CCCCC1)NC(=O)N[C@H](CO)CC2,-0.237
2,CCOC1=C2C(c3ccc(C)cc3)N(S(=O)(=O)c3ccc(C)cc3)CC2n2c(=O)n(-c3ccccc3)c(=O)n2C1 (configuration not stated),0.175
3,C[C@H]1C2[C@H](Cc3ccccc3)NC(=O)[C@]23C(=O)N[C@H](Cc2ccccc2)C(=O)N[C@H](Cc2ccccc2)C(=O)NC/C=C/CCC/C=C/C3[C@@H]2O[C@]12C (some centres not stated),-0.19
4,Cc1ccc(S[C@]2(C(=O)NCCCN(C)C)CC(=O)N(C(C)C)[C@@H]2c2ccc(CO)cc2I)cc1,0.264
5,O=C1O[C@@H](c2ccccc2)[C@@H](c2ccccc2)N2[C@@H](c3ccc(O)cc3)[C@]3(C(=O)Nc4ccccc43)[C@@H](C(=O)N3CCCCCCC3)[C@H]12,2.88
6,COc1ccc(C#Cc2ccc3c(c2)[C@]2(C(=O)N3)[C@H](C(=O)N3CCN(c4ncccn4)CC3)[C@H]3C(=O)O[C@H](c4ccccc4)[C@H](c4ccccc4)N3[C@@H]2c2ccc(O)cc2)cc1,0.583
7,COCCCNC(=O)[C@@]1(C)c2ccccc2C(=O)N(Cc2ccccc2)[C@H]1c1ccc(CO)cc1,0.114
8,C=CCC(OC(C)=O)[C@@H]1[C@@H](N(Cc2cc3ccccc3o2)C(=O)c2cccc3ccccc23)c2cc(OCCCO)ccc2N1C(=O)Cc1ccc(OC)cc1 (some centres not stated),-0.195
9,CC1CC/C=C\[C@H]2OC34C=CCN(c5ccc6ccccc6c5)C(=O)[C@H]3N(CCCCCO)C(=O)[C@@H]4C2C(=O)O1 (some centres not stated),-0.427
10,CN(C)CCCC[C@@H]1NC(=O)[C@@H]2C[C@H](C(=O)NCCCCCN)[C@H](c3ccc(O)cc3)N2C1=O,-0.056
11,CC(=O)n1cc(C(O)C2C=CC3C(=O)N(c4ccccc4)C(=O)C3N2Nc2ccc(C#N)cc2)c2ccccc21 (configuration not stated),0.201
12,COc1cc(NN2C(C(O)c3ccccc3)C=CC3C(=O)N(c4ccccc4)C(=O)C32)cc(OC)c1OC (configuration not stated),0.644
13,C/C=C/[C@H](CCn1cc([C@H](O)c2ccccc2)nn1)[Si](C)(C)c1ccc(OC)cc1,0.0038
14,C=C(C(=O)CC[C@@H](OC(=O)c1cccnc1)c1ccc(CO)o1)C(C)C,0.329
15,C=CCC(OC(C)=O)[C@@H]1[C@@H](N(Cc2cc3ccccc3o2)C(=O)c2cccc3ccccc23)c2cc(OCCCO)ccc2N1C(=O)Cc1ccc2ccccc2c1 (some centres not stated),-0.0547
16,Cc1ccccc1/C=C/C=O,-0.147
17,[N-]=[N+]=NCc1ccccc1C[C@]1(C(=O)NCc2ccccc2)COC(c2ccc(OCCCO)cc2)=N1,-0.373
18,COCCOC(=O)N1C(=O)[C@@]2(c3cc(C#CC4=CCCCC4)ccc31)[C@H](C(=O)N1CCN(c3ncccn3)CC1)[C@H]1C(=O)O[C@H](c3ccccc3)[C@H](c3ccccc3)N1[C@@H]2c1ccc(OCCO)cc1,0.894
19,COC(=O)C(CC#Cc1ccc2c(c1)[C@]1(C(=O)N2)[C@H](C(=O)N2CCCCCCC2)[C@H]2C(=O)O[C@H](c3ccccc3)[C@H](c3ccccc3)N2[C@@H]1c1ccccc1OCCO)C(=O)OC,3.08
